# Sampled rows, rich in hits. Any-hit rate of the full collection: about 3.8%.
# TrxR1 substrate – substrates of rat thioredoxin reductase 1; O89049; purified TrxR1 substrate turnover, NADPH consumption readout; Potency, µM (highest dose often 114 µM), for inactives: top-dose activity change, negative = substrate turnover; actives 0.01% (n = 390,000); further: nearly all actives have a fitted effect of over 50% in size
#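 Rat TrxR1, dispensed at 90 nM, was prereduced with 400 uM NADPH (final) for 5 min at ~22 deg C, then incubated with compound 15 min before 400 uM selenite. A first-read NADPH fluorescence drop versus no-compound background flagged substrates.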
# Sfp inh – Sfp phosphopantetheinyl transferase inhibition; Biochemical Sfp PPTase activity, qHTS; actives 3.5% (n = 310,000); Q9F4F7; Potency, µM, for inactives: largest response in the series, negative = inhibition, actives largely listed as inhibitors;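 further: the enzyme is Sfp with the accession as filed and its product quenches rhodamine fluorescence; 0% = enzyme reaction without inhibitor and -100% = no enzyme wells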
#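 Sfp 15 nM + cpd, 15 min RT; start w/ rhodamine-CoA 5 uM, BHQ-2-YbbR 12.5 uM (final); 50 mM Hepes pH 7.6, 10 mM MgCl2, 0.01% NP-40, 0.01% BSA; read 525/598 nm at 0 and 30 min.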
# TrxR1 inh – rat TrxR1 inhibition; recombinant rTrxR1, NADPH fluorescence consumption, selenite substrate; actives 1% (n = 390,000); O89049; AID 588453; Potency, µM (doses to about 114 µM), for the others: top-dose activity change, negative = inhibition, hits mostly inhibitors; further: nearly all actives have a fitted effect of over 65% in size
#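 Rat TrxR1 (90 nM in the dispensed reagent) was pre-reduced with 400 uM NADPH for 5 min at room temperature, then incubated with compound for 15 min. After 400 uM selenite was added, NADPH fluorescence (Ex 340/Em 450 nm) was followed for 8 min.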
# GLS inhibitor – glutaminase GLS (human) inhibition; actives 0.21% (n = 410,000); O94925; Potency, µM (doses to about 45.5 µM), inactives show top-dose activity change, negative = inhibition, most hits filed as inhibitors; AID 624170; GLS enzymatic activity, qHTS titration
#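 Assay buffer: 45 mM KH2PO4 pH 8.2, 0.02% Tween-20. hKGA acts on L-glutamine (1 mM solution added); product glutamate is reported by an oxidase/peroxidase Amplex Red coupling, with fluorescence taken at baseline and 30 min.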
# VDR inhibitor – blocks the human vitamin D receptor; P11473; VDR-SRC2-3 peptide fluorescence polarization, 2 h; Potency, µM, without a hit: max response, negative = inhibition, actives largely listed as inhibitors; actives 0.93% (n = 400,000); AID 504847
# Target sequence (P11473 whole entry, looked up): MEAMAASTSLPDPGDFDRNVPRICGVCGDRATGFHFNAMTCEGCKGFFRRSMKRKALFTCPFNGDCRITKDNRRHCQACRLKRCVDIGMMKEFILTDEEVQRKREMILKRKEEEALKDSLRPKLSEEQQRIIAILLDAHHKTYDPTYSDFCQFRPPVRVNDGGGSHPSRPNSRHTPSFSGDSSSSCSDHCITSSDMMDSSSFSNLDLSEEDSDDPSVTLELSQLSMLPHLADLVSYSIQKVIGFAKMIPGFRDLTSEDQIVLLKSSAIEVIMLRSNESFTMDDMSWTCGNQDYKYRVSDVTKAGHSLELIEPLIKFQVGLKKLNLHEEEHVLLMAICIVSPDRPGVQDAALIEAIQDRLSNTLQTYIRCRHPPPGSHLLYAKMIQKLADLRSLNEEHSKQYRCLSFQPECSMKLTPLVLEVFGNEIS
#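 Reagent solutions, kept cold and dark, are dispensed first; compounds are then pinned in at 23 nl, plates briefly spun, and incubated 2 h at ambient temperature. Inhibition of VDR–SRC2-3 peptide binding is read by fluorescence polarization.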
# GCN5L2 inh – GCN5L2 (KAT2A) acetyltransferase inhibition; actives 0.21% (n = 390,000); GCN5L2 HAT assay, ThioGlo1 CoA-SH fluorescence; Potency, µM (titrated, usually from 58.9 µM), without a hit: at the top dose activity change, negative = inhibition, hits mostly inhibitors
#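 Compounds, pin-transferred from DMSO stocks, meet 20nM GCN5L2 for 15 min before the reaction begins with H3(1-25) peptide (75uM) and acetyl-CoA (70uM). Thiol-reactive ThioGlo1 reports CoA release over 20 min at room temperature.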
# Numbers without * were called inactive; ? = inconclusive; . = no result shown; [ ] = remark or other dose. The call rests on the fitted dose curve; in most records, active means well fitted curve in the direction sought with a large enough effect; inconclusive means small, poorly fitted or top-dose-only effect, or another doubt; inactive means no such curve, though single readings can be large; an effect the other way counts as inactive or inconclusive. Unless noted, on the % scale 0 is the no-effect control and ±100 the full control effect; potency means the concentration at half of the fitted maximal effect.
SMILES,TrxR1 substrate,Sfp inh,TrxR1 inh,GLS inhibitor,VDR inhibitor,GCN5L2 inh
CCN1CCN(CCNC(=O)c2ccc(/C=C3/Sc4ccccc4N(Cc4ccccc4C)C3=O)cc2)CC1,1%,40µM*,29%,1%,0%,-5%
O=c1cc(-c2ccccc2O)oc2cc(O)cc(O)c12,.,-26%,.,.,.,.
CCOc1cc(C2Nc3cccc4cccc(c34)N2)ccc1O,3%,-12%,25µM*,3%,1%,-13%
CCN(CC)CCN1C(=O)/C(=C\c2ccc(Cl)c([N+](=O)[O-])c2)SC1=Nc1ccc(OC)cc1,-8%,45µM*,-16%,-8%,?,3%
O=C(NC1CCCCC1)Sc1ccc(Cl)cc1,4%,28µM*,18µM*,8%,22µM*,-6%
COc1ccccc1CNCc1cc(Br)ccc1OC,11%[57.1 µM],63µM*,?,0%,-4%,3%
COCCn1c(-c2ccc(-c3ccc([N+](=O)[O-])cc3Br)o2)nc2c1c(=O)[nH]c(=O)n2CC(C)C,-4%,28µM*,-52%,6%,-3%,-3%
O=C(O)CCC(=O)Nc1ccc(F)cc1,-4%,19%,4%,-20%,6%,-6%
CCCS(=O)(=O)c1nc(S(=O)(=O)c2ccc(C)cc2)c(NC(C)c2ccccc2)s1 (stereo not drawn),3%,.,35µM*,-8%,2%,-4%
CCOC(=O)CC(=O)CSc1nc2nc(C)cc(C)n2n1,10%,56µM*,?,10%,-1%,-4%
CCN1CCN(Cc2ccc(NC(=O)c3ccc(C)c(NC(=O)c4cc(-c5ccc(Br)cc5)n[nH]4)c3)cc2C(F)(F)F)CC1,1%,79µM*,29%,3%,7%,-4%
CN(Cc1ccccc1)Cc1cc(=O)oc2ccccc12,.,.,.,-4%,.,.
N#Cc1c(SCC(=O)Nc2ccccc2C(F)(F)F)sc2c(O)cc(=O)[nH]c12,-1%,14µM*,-9%,5%,22%,-27%
O=[N+]([O-])c1c(NCCCO)cc(N2CCCCCC2)c2nonc12,-15%[57.1 µM],-9%,-66%,8%,-10%,-6%
CN(C)c1ccc(NC(=O)N2CCOCC2)cc1,-13%,40µM*,-14%,20%,14µM*,-1%
COc1ccc(N=C2S/C(=C\c3ccc(Cl)c([N+](=O)[O-])c3)C(=O)N2CCN(C)C)cc1,-5%[57.1 µM],40µM*,-10%[57.1 µM],-2%,?,-3%
CCc1cccc(NC(=O)c2cc(OC)c(OC)c(OC)c2)c1,-2%[57.1 µM],21%,24%[57.1 µM],-2%,-18%,-11%
CCn1c(SCC(=O)N/N=C\c2ccccc2OCC(=O)O)nnc1-c1ccc(Cl)cc1,0%,1%,-2%,0%,-4%,-1%
O=C1NC(=S)SC1=C1CCCCCC1,-16%,35µM*,?,27%,?,-8%
O=c1cc(CO)oc(C(Nc2ccccn2)c2ccc(C(F)(F)F)cc2)c1O (stereo not drawn),-9%,?,-18%,23%,?,7%
CCOC(=O)CSC1=C(C#N)C(c2ccccc2C)C2=C(CCCC2=O)N1 (stereo not drawn),9%,14µM*,-11%,14%,-6%,-7%
CN(C)C(=O)c1ccc(-c2cc(-n3ccnc3)ncn2)cc1,.,-26%,.,.,-4%,-23%
Nc1nonc1-n1nnc(C(=O)N/N=C/c2ccncc2)c1-c1cccs1,1%,23%,8%,8%,0%,-1%
